# Reference: PubChem BioAssay AID624305 (National Center for Advancing Translational Sciences (NCATS), 2012)
# Records with an inconclusive call do not appear. Values without a mark were called inactive. Calls of active or inactive are those of the source. Calls follow the shape of the dose curve; as a rule, active = well fitted activation curve with a large enough effect; inconclusive = small, poorly fitted or top-dose-only effect; inactive = no such curve, though single readings can be large or run the other way.
# Test: qHTS assay for re-activators of p53 using a Luc reporter: Hit Validation; also: nearly all actives have a fitted effect of over 75% in size; as to activation: 0% is about no effect
# Conditions: p53-responsive luciferase reporter cells, luminescence, H1299 line expressing heat-sensitive Ala138Val p53; series mostly up to 46.1 µM; activation: at the top concentration
# Summary of the method: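 Hit confirmation with a 1:5 dilution series, at 37 deg C for 24 hrs, in H1299 cells co-expressing temperature-sensitive p53-A138V and p53-responsive luciferase. Nocodazole served as control; luminescence read after 10 min with detection reagent.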
# Potency is read from the fitted curve at half-maximal effect.
SMILES,activation,Potency
Cc1ccc(C2C(C#N)=C(N)Oc3cc4c(cc32)OCO4)cc1 (stereo not drawn),27.1%,
CCOC(=O)NC1(Nc2ccc(C)cc2)Oc2ccccc2O1,,16400 nM (active)
CCOC(=O)c1ccc2ncc(C(=O)OCC)c(NCc3ccco3)c2c1,1.04%,
C/C(=N\NC(=O)c1cccs1)C(C)(C)C,-6.77%,
O=C(Nc1ccc2ccccc2c1)c1ccc(Cl)cc1Cl,,291 nM (active)
C=Cc1ccc(Cn2c(=O)n(CCCOC)c(=O)c3sccc32)cc1,-8.85%,
OCCNc1nc(NCc2ccccc2)c2ccccc2n1,-3.8% [at 9.22 µM],
Cc1c(C(=O)OC2CCC(C)CC2)[nH]c2c1C(=O)CCC2 (stereo not drawn),,1160 nM (active)
O=C(Nc1ncc(Cc2ccccc2)s1)c1cccs1,,2590 nM (active)
Cc1ccc(NC(=O)/C=C/c2ccco2)nc1,,2590 nM (active)
Cc1cc(=O)[nH]c(N/N=C/c2ccccn2)n1,,13000 nM (active)
OC(COc1ccc2cc(Br)ccc2c1)CN1CCCC1 (stereo not drawn),39.6%,
c1ccc(-n2ncc3c(N4CCCCC4)ncnc32)cc1,,1160 nM (active)
COc1cccc(-c2cn3nc4c(nc3n2)CCCC4)c1,,116 nM (active)
COc1ccc(CC(=O)Nc2ccc(C(=O)Nc3ccccc3C(=O)O)cc2)cc1OC,3.12%,
COc1cc(C(C)=O)ccc1Oc1ncnc2c1cnn2-c1ccc(F)cc1,9.9%,
c1ccc(COc2ccc(OCCOCCn3cncn3)cc2)cc1,,2910 nM (active)
NC(=O)c1cc2ccc(O)cc2oc1=Nc1ccccc1,-2.08%,
CCc1ccc2oc(-c3ccc(N)cc3)nc2c1,,92 nM (active)

SMILES,activation,Potency
O=C(c1cnn(-c2ccccc2)c1)c1ccccc1O,,1460 nM (active)
CCCN(C(=O)c1cccc(S(=O)(=O)N2CCCc3ccccc32)c1)C1CCS(=O)(=O)C1 (stereo not drawn),1.04%,
CCn1c(=O)c2ccccc2n(Cc2ccccc2C)c1=O,-7.29%,
Nc1nonc1-n1nnc(C(=O)N/N=C/c2cc(Br)ccc2O)c1CSC1=NCCS1,-26.8% [at 9.22 µM],
Cc1nc(NC(=O)c2csc3ccccc23)sc1C,,820 nM (active)
Cc1nc2ccccc2nc(C)c1=NOCc1ccccc1Cl,4.17%,
Cc1ccsc1C(=O)Nc1ccc2c(c1)OCCO2,,326 nM (active)
COC(=O)c1ccc(CSc2nnc(-c3c[nH]c4ccccc34)n2-c2ccccc2)cc1,5.21%,
CCOc1ccc(N/C=C/C(=O)c2ccccc2)c([N+](=O)[O-])c1,,461 nM (active)
CCOc1ccc(S(=O)(=O)c2c(C(=O)c3ccc(C)cc3)cnc3cc4c(cc23)OCCO4)cc1,-37%,
Fc1ccccc1OCCSc1nnnn1-c1ccccc1,,820 nM (active)
CC(C)NC(=S)N1CCN(S(C)(=O)=O)CC1,-7.81%,
Cn1ncc([N+](=O)[O-])c1C(=O)Nc1ccc(C2CCCCC2)cc1,24%,
COCCn1c(C)cc(C(=O)COc2ccc(N(C)S(=O)(=O)c3ccc(C)cc3)cc2)c1C,17.2%,
Nc1ccc(-c2cnc(-c3ccc(N)cc3)nc2)cc1,,291 nM (active)
O=C(NC(=S)Nc1ccccc1Br)C1CCCCC1,,20600 nM (active)
Cc1ccc(C(=O)OCC(=O)NCC2COc3ccccc3O2)cc1 (stereo not drawn),41.1%,
O=C(NN=C1CCCCCC1)c1cccs1,12.5% [at 9.22 µM],
O=C(NCCN1CCCCC1)Nc1cccc(C(F)(F)F)c1,-0.521%,
